High-throughput results as filed in PubChem BioAssay.
This is a sample that favours compounds with a hit; in the whole collection about 1.4% have one here.
EPAC1 antag – qHTS for Antagonist of cAMP-regulated guanine nucleotide exchange factor 3 (EPAC1): primary screen; Rap guanine nucleotide exchange factor 3 (Homo sapiens), O95398; EPAC1 GEF assay, Rap1b-BODIPY-GDP exchange fluorescence; Potency, µM (highest dose often 115 µM), for the others: at the top dose activity change, negative = inhibition, actives largely listed as inhibitors; 360,000 compounds, 0.14% hits; AID 720709, 2013;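 further: potency means the concentration at half of the fitted maximal effect; plate controls were vehicle for no effect and positive control for full effect; nearly all actives have a fitted effect of over 50% in size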
EPAC1 ag – qHTS for Agonist of cAMP-regulated guanine nucleotide exchange factor 3 (EPAC1): primary screen. Rap guanine nucleotide exchange factor 3 (Homo sapiens), O95398. EPAC1 agonist qHTS, biochemical assay; response scale: 100% = response to 6.5 mM cAMP. Potency, µM (highest dose often 154 µM), for the others: top-dose activation, usual class: activators. 360,000 compounds, 0.073% hits. AID 720707, 2013; further: potency means the concentration at half of the fitted maximal effect; nearly all actives have a fitted effect of over 60% in size
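Fluorescent GDP-exchange assay: 100 nM EPAC1 with 250 nM Rap1B preloaded with BODIPY-GDP and 50 uM GDP; compounds tested as concentration series, 5 min at room temperature, then read every 5 min for 30 min (ex 480/em 540 nm); normalized to 6.5 mM cAMP.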
hERG WT inh – qHTS for Inhibitors of KCHN2 3.1: Wildtype qHTS; U2OS, BacMam KCNH2, thallium flux FluxOr; stronger effect = lower value; activity change, % at 1.84 µM; Voltage-gated inwardly rectifying potassium channel KCNH2 (Homo sapiens), Q12809; 340,000 compounds, 0.37% hits;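 active means maximum activity change below -70%; inconclusive means maximum activity change between -70% and -50%; inactive means maximum activity change above -50%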; further: on the % scale 0 is the no-effect control and ±100 the full control effect
Target sequence (Q12809 whole entry, looked up): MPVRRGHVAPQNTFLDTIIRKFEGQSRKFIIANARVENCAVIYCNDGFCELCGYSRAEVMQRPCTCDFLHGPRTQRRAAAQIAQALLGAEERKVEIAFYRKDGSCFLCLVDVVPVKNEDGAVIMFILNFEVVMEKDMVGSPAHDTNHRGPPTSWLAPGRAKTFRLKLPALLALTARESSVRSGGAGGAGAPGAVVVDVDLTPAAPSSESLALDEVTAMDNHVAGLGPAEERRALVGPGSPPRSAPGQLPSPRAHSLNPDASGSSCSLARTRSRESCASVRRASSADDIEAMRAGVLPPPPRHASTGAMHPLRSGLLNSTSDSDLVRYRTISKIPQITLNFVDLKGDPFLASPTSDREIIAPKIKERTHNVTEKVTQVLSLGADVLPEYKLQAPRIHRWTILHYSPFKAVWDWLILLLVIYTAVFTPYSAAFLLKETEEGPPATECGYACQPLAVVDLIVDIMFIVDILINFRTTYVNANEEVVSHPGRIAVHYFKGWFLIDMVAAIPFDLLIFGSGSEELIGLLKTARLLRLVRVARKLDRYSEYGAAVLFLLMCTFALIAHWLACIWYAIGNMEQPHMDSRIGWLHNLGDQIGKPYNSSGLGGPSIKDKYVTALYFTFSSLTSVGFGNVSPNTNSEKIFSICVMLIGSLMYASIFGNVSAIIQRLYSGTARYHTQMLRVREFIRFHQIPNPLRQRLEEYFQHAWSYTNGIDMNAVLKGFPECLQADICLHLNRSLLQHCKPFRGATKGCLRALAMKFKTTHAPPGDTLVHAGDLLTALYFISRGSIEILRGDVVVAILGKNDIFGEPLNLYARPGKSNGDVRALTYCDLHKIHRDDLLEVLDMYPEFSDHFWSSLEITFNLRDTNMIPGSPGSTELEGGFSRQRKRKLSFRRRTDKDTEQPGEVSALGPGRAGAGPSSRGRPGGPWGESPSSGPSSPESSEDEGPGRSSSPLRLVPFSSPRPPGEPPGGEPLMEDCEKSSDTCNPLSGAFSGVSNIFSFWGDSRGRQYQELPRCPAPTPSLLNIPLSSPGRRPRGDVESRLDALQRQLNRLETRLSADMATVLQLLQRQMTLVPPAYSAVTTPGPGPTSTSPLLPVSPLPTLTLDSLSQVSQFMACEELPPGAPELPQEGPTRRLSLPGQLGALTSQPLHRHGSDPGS
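U2OS cells were transduced with wild-type KCNH2 virus (2.03 x 10^8 / mL) for 4 h at room temperature, then cultured overnight at 37 C. Thallium flux was read with FluxOr dye. Rate constants were normalized to DMSO controls.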
EPAC2 ag – qHTS for Agonist of cAMP-regulated guanine nucleotide exchange factor 4 (EPAC2): primary screen | Rap guanine nucleotide exchange factor 4 (Homo sapiens), Q8WZA2 | EPAC2 activation, biochemical qHTS; response scale: 100% = 6.5 mM cAMP response | Potency, µM (doses to about 154 µM), for inactives: top-dose activation, most hits filed as activators | 360,000 compounds, 0.079% hits | AID 720711, 2013; further: potency means the concentration at half of the fitted maximal effect; nearly all actives have a fitted effect of over 50% in size
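Exchange assay: 100 nM EPAC2 with 250 nM Rap1B-BODIPY-GDP and 50 uM GDP. Fluorescence (ex 480/em 540 nm) read every 5 min for 30 min at room temperature. Data normalized to 6.5 mM cAMP as agonist control.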
KCNH2 3.1 block – qHTS for Inhibitors of KCHN2 3.1: Mutant qHTS. Potassium voltage-gated channel subfamily H member 2, brain isoform KCNH2 3.1 (human). U2OS KCNH2 3.1, thallium flux FluxOr; stronger effect = lower value. activity change, % (tested at about 1.8 µM). 340,000 compounds, 0.95% hits;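 active means maximum activity change below -70%; inconclusive means maximum activity change from -70% to -50%; inactive means maximum activity change above -50%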;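 further: thallium influx rate constant from kinetic fluorescence after stimulation buffer; on the % scale 0 is the no-effect control and ±100 the full control effect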
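Normalized rate constant (relative to positive and negative DMSO controls) derived from a 2 min kinetic fluorescence read after stimulation; U2OS cells expressing the 3.1 isoform via virus at 1.77 x 10^8 /mL.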
EPAC2 antagonist – qHTS for Antagonist of cAMP-regulated guanine nucleotide exchange factor 2 (EPAC2): primary screen. Rap guanine nucleotide exchange factor 4 (Homo sapiens), Q8WZA2. EPAC2 GEF exchange of Rap1B-BODIPY-GDP, fluorescence. Potency, µM (top dose mostly 114 µM), for the others: at the top dose activity, negative = inhibition, usual class: inhibitors. 360,000 compounds, 0.18% hits; further: potency means the concentration at half of the fitted maximal effect; on the % scale 0 is the no-effect control and ±100 the full control effect; nearly all actives have a fitted effect of over 45% in size
* hit, by the source's call; ? = inconclusive; / = no result given; [ ] = another dose, or the depositor's remark. Unless noted, the call rests on the fitted dose curve; in most records, active means well fitted curve in the direction sought with a large enough effect; inconclusive means small, poorly fitted or top-dose-only effect, or another doubt; inactive means no such curve, though single readings can be large; an effect the other way counts as inactive or inconclusive.

SMILES	EPAC1 antag	EPAC1 ag	hERG WT inh	EPAC2 ag	KCNH2 3.1 block	EPAC2 antagonist
CCOC(=O)c1c(NC(=O)c2nn(CC)cc2Br)sc(C)c1C	11.0%	-4.2%	6.0	2.5%	-72.2*	4.6%
Cc1cccc(Cn2c(=O)oc3ccc(C)cc32)c1	-2.8%	-4.3%	-7.7	-3.5%	-0.3	79.4µM*
CCC(C)n1c(S(=O)(=O)O)nc2ccccc21 (stereo not given)	12.4%	-3.6%	-183.8*	6.5%	-12.2	6.5%
CN(C)S(=O)(=O)Nc1cccc(Br)c1	-15.2%	-10.5%	-126.3*	7.2%	-1.4	1.7%
Cc1cccc(NC(=O)Nc2ccc(Oc3c(F)c(F)c(F)c(F)c3F)cc2)c1	1.7%	1.1%	-11.4	1.6%	-5.4	4.5%
O=c1cc(N2CCCCC2)c(-c2ccccc2)nn1Cc1ccc(F)cc1	-13.9%	4.3%	-6.6	12.6%	-10.6	-15.3%
CCOc1ccc(CN2CCN(Cc3cc4c(cc3Cl)OCO4)CC2CCO)cc1 (stereo not given)	?	3.2%	-110.7*	18.7%	-119.2*	-8.9%
Cc1cccc(OCC(=O)N/N=C/CC(C)c2ccccc2)c1C (stereo not given)	?	9.8%	-14.1	16.9%	-6.4	-6.6%
O=C(NC(=S)Nc1ccc(N2CCOCC2)cc1)c1cccc(Cl)c1Cl	-13.9%	21.9%	-0.3	9.7%	5.3	1.8%
C[C@H](CO)N1C[C@H](C)[C@@H](CN(C)Cc2ccc3c(c2)OCO3)Oc2c(NC(=O)C3CCCCC3)cccc2C1=O	-11.0%	-7.7%	-3.6	-10.5%	-96.2*	-26.1%
O=C1NC(=Nc2ccccc2)S/C1=C\C=C\c1ccco1	?	-1.5%	19.1	0.3%	-0.2	4.3%
COc1ccc2[nH]c3c(c2c1)CCN1C(=O)C(CC(=O)NCc2ccco2)C[C@H](C(=O)N2CCOCC2)[C@@]31CCC1CCCC1 (stereo not given in full)	-18.8%	-1.5%	-1.2	3.7%	-43.8	-7.6%
O=C(O)c1cc(S(=O)(=O)Nc2cc(Cl)ccc2Oc2ccccc2)ccc1O	?	-0.3%	1.1	-3.9%	-10.4	39.8µM*
COc1cccc(CN(C)C(=O)Nc2cccc(C(F)(F)F)c2)c1OC	12.0%	1.8%	-4.2	-5.7%	1.2	-12.6%
COc1ccc(CCNC(=O)c2ccc([N+](=O)[O-])cc2)cc1	-6.0%	5.2%	-1.7	10.2%	-5.3	2.3%
CCOC(=O)C1C(O)=CC(=O)CC1c1ccccc1 (stereo not given)	1.4%	4.5%	-13.7	5.9%	6.6	13.3%
CCC(C)[C@H](N)c1cn([C@@H](Cc2cc3ccccc3[nH]2)C(=O)N2CCNCC2)nn1 (stereo not given in full)	12.0%	-6.7%	-251.8*	3.6%	42.1	7.3%
Oc1ccc(N=Cc2ccc(OCc3ccccc3)cc2)cc1	25.1µM*	16.6%	26.7	14.0%	1.4	?
CCOC(=O)/C=C(\C)Sc1cc(O)c2ccccc2c1O	?	-1.5%	-3.9	7.1%	8.7	44.7µM*
O=C(CN1CCCCCC1)Nc1ccccc1Oc1ccccc1	-11.5%	5.8%	0.1	15.8%	24.4	39.8µM*
CC(=O)NN=C1CCC(c2ccccc2)CC1 (stereo not given)	-10.2%	-4.5%	-88.2*	-1.9%	1.4	4.7%
O=C1NC[C@H](CCCCN2CCN(Cc3ccccc3)C(=O)C2=O)N(Cc2ccccc2)C1=O	-3.9%	-1.3%	/	4.8%	/	0.4%
CC(=O)NCCNc1nc2cc(-c3cnn(CCC(C)C)c3)sc2c(=O)n1C	-1.2%	-10.5%	/	-4.0%	/	8.9%
NS(=O)(=O)c1ccc(N=Nc2c(-c3ccccc3)[nH]n(-c3nc(-c4ccccc4)cs3)c2=O)cc1	?	-5.4%	-33.2	14.7%	-84.2*	-21.1%
COc1ccc(C2CC(c3ccc(Cl)cc3)Nc3nc(NC(=O)c4ccco4)nn32)cc1 (stereo not given)	5.5%	0.7%	-37.8	-0.3%	-71.4*	-0.6%
SMILES	EPAC1 antag	EPAC1 ag	hERG WT inh	EPAC2 ag	KCNH2 3.1 block	EPAC2 antagonist
CCC(=O)N1CCN(c2ccc(NC(=S)NC(=O)c3ccc(OC)c([N+](=O)[O-])c3)cc2)CC1	15.9%	5.0%	-3.7	11.5%	-91.1*	-1.6%
Cc1noc(C)c1NC(=O)Nc1ccc2c(c1)C(=O)N([C@H](C)CO)C[C@H](C)[C@@H](CN(C)S(=O)(=O)c1ccccc1)O2	17.2%	-10.7%	-9.8	2.1%	-1.3	26.5%
CCc1ccc2c(CN3CCN(S(=O)(=O)c4ccccc4F)CC3)cc(=O)oc2c1	-11.5%	-0.3%	-14.2	0.9%	-74.6*	1.9%
CC(C)C[C@H](N)c1cn([C@@H](Cc2cc3ccccc3[nH]2)C(=O)N2CCNCC2)nn1	-6.8%	-1.0%	3.0	7.3%	6.0	2.4%
Cc1cccc(/C=N/n2c(-c3ccncc3)n[nH]c2=S)c1	?	0.4%	-2.8	7.5%	-70.3*	0.4%
Cc1ccc(F)cc1C(=O)N1CCCCC1c1cc(C(=O)Nc2ccccc2)no1 (stereo not given)	-18.5%	4.3%	/	13.4%	/	-2.6%
O=C(Cc1cccc(NC(=O)C2CCCN(C(=O)CCc3ccccc3)C2)c1)Nc1ccc(C(=O)N2CCOCC2)cc1 (stereo not given)	22.2%	-14.7%	-0.7	4.5%	?	-3.8%
O=C(NCCCN1CCOCC1)C(=O)NCC1OCCN1S(=O)(=O)c1ccc(Cl)cc1 (stereo not given)	-1.1%	8.1%	3.6	4.5%	-2.2	1.5%
O=C(c1cccc(S(=O)(=O)N2CCOCC2)c1)N(Cc1ccc(F)cc1)Cc1ccco1	-8.1%	1.3%	42.0	10.3%	-135.0*	-18.3%
Cc1ccc(NC(=O)CCN2CCC(Cc3ccccc3)CC2)cc1	1.2%	-2.7%	11.1	-0.8%	-124.2*	-1.0%
COc1ccc(/C=N/NC(=O)c2[nH]c3ccc(Br)cc3c2-c2ccccc2)cc1	-8.2%	6.3%	-4.6	4.4%	-17.5	2.7%
OCC1(CCc2ccccc2)CCN(C/C=C/c2ccccc2)CC1	-6.3%	-16.1%	-135.4*	15.5%	-106.9*	1.4%
CCCn1c(=S)[nH]c2sc3c(c2c1=O)CCCC3	-9.2%	2.0%	-85.2*	-0.1%	-21.9	-10.7%
Cc1ccc(NC(=O)CSc2nc3ccccc3c(=O)n2Cc2cccs2)cc1	?	1.9%	14.6	-5.7%	-72.7*	-6.1%
